In the library only some 3.5% were active in any assay of this set; here they are far more common.
TEAD-YAP inh – TEAD-YAP interaction inhibition | HEK-TIYL cells, TEAD-Gal4/YAP UAS-luciferase luminescence | inhibition, % at 9.12 µM | actives 1.4% (n = 640,000); in the data active = inhibition above about 32%;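 note: 0% = median of test compound wells and 100% = reference inhibitor wells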
GPR151 activ – activators of human GPR151; PathHunter beta-arrestin GPR151 cells, luminescence; activation, % at 11.2 µM; actives 1% (n = 650,000); AID 1508602; in the data active = activation above about 4.9%;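 note: 0% = median of compound wells and 100% = cells with positive control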
FBW7 activator – human FBW7 E3 ligase activation, primary screen; Q969H0; AlphaScreen FBW7–phospho-cyclin E peptide binding, activator screen; normalized activity (activation), % at 26.1 µM; actives 0.13% (n = 650,000); AID 1259310; in the data active = normalized activity above about 1.9%;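 note: purified mutant Fbw7 with reduced substrate affinity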
Target sequence (Q969H0 whole entry, looked up): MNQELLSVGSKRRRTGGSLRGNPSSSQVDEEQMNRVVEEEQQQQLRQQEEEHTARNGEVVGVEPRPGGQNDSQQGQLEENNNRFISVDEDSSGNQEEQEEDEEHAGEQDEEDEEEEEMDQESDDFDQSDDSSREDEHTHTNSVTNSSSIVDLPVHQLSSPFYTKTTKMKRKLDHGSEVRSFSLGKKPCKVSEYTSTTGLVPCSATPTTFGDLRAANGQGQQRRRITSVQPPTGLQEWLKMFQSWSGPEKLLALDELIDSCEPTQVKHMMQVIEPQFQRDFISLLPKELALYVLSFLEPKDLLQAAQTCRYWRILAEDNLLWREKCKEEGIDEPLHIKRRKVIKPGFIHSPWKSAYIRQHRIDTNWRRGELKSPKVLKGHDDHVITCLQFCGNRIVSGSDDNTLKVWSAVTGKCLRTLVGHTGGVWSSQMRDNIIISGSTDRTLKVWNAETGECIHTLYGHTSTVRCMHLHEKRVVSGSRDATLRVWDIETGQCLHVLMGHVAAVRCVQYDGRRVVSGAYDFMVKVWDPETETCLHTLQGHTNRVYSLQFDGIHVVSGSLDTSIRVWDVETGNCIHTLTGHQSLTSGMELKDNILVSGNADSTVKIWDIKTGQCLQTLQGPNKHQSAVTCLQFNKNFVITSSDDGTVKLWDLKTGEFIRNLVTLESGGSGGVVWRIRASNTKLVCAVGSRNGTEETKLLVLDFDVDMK
MITF inh – inhibitors of human MITF. O75030. AlphaScreen MITF homodimerization, bead proximity signal. inhibition, % at 2.6 µM. actives 0.91% (n = 650,000). AID 1259374; in the data active = inhibition above about 50%;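 note: 0% = vehicle wells with protein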
Starred values were filed as active, the others as inactive; ! = repeats disagree.

SMILES | TEAD-YAP inh | GPR151 activ | FBW7 activator | MITF inh
COC(=O)c1nn(-c2ccc3c(c2)CCN3C(C)=O)cc1O | 94* | -10 | 0 | -2
CCc1ccc(CNC(=O)CN(C)c2nn3c(=O)cc(C)nc3s2)cc1 | -16 | 0 | 0 | 2
CCCCc1ccc(-c2nc(Nc3cc(Oc4ccccc4)cc([N+](=O)[O-])c3)c3ccccc3n2)cc1 | 50* | 4 | 0 | -12
Cc1nc2c(C(=O)NCc3cccnc3)cnn2c(C)c1Cc1cccc(Cl)c1 | 0 | 1 | 0 | 0
OC1CCC(Nc2nc(NC3CCN(Cc4ccccc4)CC3)c3ncn(-c4ccsc4)c3n2)CC1 (stereo unspecified) | 60* | 4 | 0 | -5
CCCc1ccc(C(=O)Oc2ccc(-c3ccc(CCC)cn3)cc2)cc1 | 23 | -1 | 0 | 12
COc1ccc(C(=O)N/N=C(\C)c2ccc(Cl)s2)cc1 | -12 | -1 | 0 | -1
COc1ccc(C2=NN(C(=O)CSc3nnc(CNC(=O)COc4ccccc4)n3-c3ccccc3)C(c3ccc(C)cc3)C2)cc1 (stereo unspecified) | 9 | -2 | 0 | -2
CC(C)CCCC(C)Nc1ncnc2sccc12 (stereo unspecified) | 48* | 2 | 0 | 14
Cc1ccc(-c2cc(C(F)(F)F)n3ncc(C(=O)N4CCN(c5cccc(Cl)c5)CC4)c3n2)cc1 | -1 | -1 | 0 | -11
Fc1ccccc1OCCCn1cnc2ccccc21 | -18 | 0 | 0 | 5
NC1=C/C(=N\S(=O)(=O)c2ccccc2)c2ccccc2C1=O | 96* | 0 | 0 | 10
COc1ccc(/C=C/C2=NN(c3ccccc3)C(c3ccc(OC)cc3OC)C2)c(OC)c1 (stereo unspecified) | 2 | 1 | 2.7* | -55
COc1cc(C(=O)N/N=C/c2ccc(O)cc2)cc(OC)c1OC | 57* | -1 | 0 | 3
CCOc1ccc(-c2cc(C(=O)N/N=C/c3ccc(F)cc3)[nH]n2)cc1 | 41* | -1 | 0 | -6
CCCC/C=C/c1cn2c(NC(=O)c3cccs3)cnc2cn1 | 6 | 0 | 0 | 17
Cc1cc(C)n(CC(O)Cn2c(C)c(C)c3ccccc32)n1 (stereo unspecified) | -5 | 0 | 0 | 53*
CCN1C(=O)NC(c2ccc([N+](=O)[O-])cc2)C(C(=O)OCCOc2ccccc2)=C1C (stereo unspecified) | 1 | 0 | 0 | 9
CCOc1ccccc1NS(=O)(=O)c1ccc(Br)c(OC)c1 | 5 | 0 | 0 | -9
CN1/C(=C/c2cccc[n+]2C)Sc2ccccc21 | 70* | 0 | 0 | 0
S=c1[nH]nc(N2CCCC2)n1-c1ccccc1Cl | 1 | 1 | 0 | 8
O=C(CSc1ncn[nH]1)Nc1ccc(-c2nc3ccccc3s2)cc1 | 53* | 4 | 1 | 17
O=[N+]([O-])c1ccc(S(=O)(=O)N2CCN(S(=O)(=O)N3CCOCC3)CC2)cc1 | 12 | 3 | 0 | -3
COc1ccc(CCNC(=O)CNC(=O)c2nn(-c3ccc(OC)c(OC)c3)c(=O)c3ccccc23)cc1OC | 40* | 0 | 0 | 1
Cc1cc(-c2ncn(-c3ccc(Nc4ncc5ccc(-c6cnn(C)c6)cc5n4)cc3)n2)ccn1 | 88* | -3 | 1 | 27
SMILES | TEAD-YAP inh | GPR151 activ | FBW7 activator | MITF inh
CCC(C)NC(=O)C1(C)CC1(Br)Br (stereo unspecified) | -8 | 0 | 0 | -4
Cc1ccc(S(=O)(=O)Nc2ccccc2C(=O)Nc2ccc([N+](=O)[O-])cc2)cc1 | 63* | 1 | 0 | 19
Brc1cccc(-c2nc(-c3ccccn3)no2)c1 | 73* | -9 | 0 | -23
NCCCC[C@@H]1NC(=O)[C@H]2CN(C(=O)NCc3ccccc3)CCN2C1=O | -1 | 0 | 0 | -12
N#Cc1cc(-c2ccnc(Nc3ccc(-n4cnc(N5CCCC(O)C5)n4)cc3)n2)cc(N2CCOCC2)c1 (stereo unspecified) | 27 | 0 | 0 | -6
CCOc1cc(CN2CCN(Cc3cccc(C)c3)CC2)ccc1OC | 5 | -1 | 0 | 14
Cc1cc(/C=C2/NC(=O)NC2=O)c(C)n1-c1ccc(C23CC4CC(CC(C4)C2)C3)cc1 | 9 | -1 | 0 | 12
O=C(OCC(=O)N1CCN(C(=O)c2ccco2)CC1)c1cc(O)c(O)c(O)c1 | -8 | -2 | 0 | 81*
NC(=O)C1CCCN1c1nc(-c2cccs2)nc2ccccc12 (stereo unspecified) | 3 | 0 | 0 | -7
COc1ccc(NC(=O)C2C3NC(=S)N(c4ccccc4)C2(C)Oc2ccc(Cl)cc23)cc1 (stereo unspecified) | 4 | -1 | 0 | 22
O=C(Nc1cccc(Cl)c1)c1ccc(Cl)c([N+](=O)[O-])c1 | 45* | -1 | 0 | 27
O=C(N/N=C/c1ccc([N+](=O)[O-])o1)c1ccc(F)cc1 | 37* | -1 | 0 | 1
CCOC(=O)CS(=O)(=O)c1ccc(C(=O)N2CCN(c3cccc(C)c3C)CC2)cc1[N+](=O)[O-] | 34* | 1 | 0 | -3
N#Cc1c(N2CCCCC2)nc(-c2ccco2)c2c1CCCC2 | 14 | 0 | 0 | 16
CCOC(=O)c1c(C)oc2ccc(NS(=O)(=O)c3ccc(Br)cc3)cc12 | -9 | 0 | 0 | -5
CC1(C)c2ssc(=S)c2-c2ccccc2N1C(=O)c1ccccc1 | 57* | 4 | -1 | 17
CCc1cc2c(cc3c(=O)n(CCCC(=O)O)ncn32)s1 | 35* | 0 | 0 | -6
O=C(/C=C/c1ccccc1Cl)Nc1cccc(O)c1 | 38* | -2 | 0 | 11
COc1cccc(/C=N/NC(=O)c2ccc(NC(=O)c3ccc(F)cc3)cc2)c1O | 97* | 0 | 0 | 4
COc1ccc(/C(N)=N/OC(=O)c2ccc(C(C)(C)C)cc2)cc1 | 8 | -1 | 0 | 11
CC(C)N(C(=O)C(=O)NC1CCCC1)C(C(=O)NCc1cccs1)c1ccc(F)cc1 (stereo unspecified) | 6 | 0 | 0 | -16
COCCNC(=O)[C@@H]1C[C@H](NCc2ccccc2Cl)CN1Cc1ccccc1 | -14 | -2 | 0 | -20
COc1ccc(/C=C2/SC(=O)N(CCCC(=O)Nc3cccc(O)c3)C2=O)cc1 | 66* | 0 | 0 | -3
O=C1CCCN1CCCNc1nc(N2CCOCC2)nc2c1ncn2-c1ccsc1 | 57* | 0 | 0 | -1
NS(=O)(=O)c1ccc(CCNC(=O)CSc2nc3ccccc3c(=O)n2CCCC(=O)NCCc2ccccc2)cc1 | -1 | 2 | 0 | 3
SMILES | TEAD-YAP inh | GPR151 activ | FBW7 activator | MITF inh
COc1ccc(N(CC(=O)N2CCCCC2)S(=O)(=O)c2ccc(C)cc2)cc1 | 3 | 2 | 0 | -3
C/C(Cn1nnc([N+](=O)[O-])n1)=N\NC(=O)c1c(F)cccc1F | -44 | 0 | 0 | -5
CC(C)CCNC(=O)CN(C(=O)c1snc(C(N)=O)c1N)c1ccc(F)cc1 | -7 | 0 | 0 | 5
COc1ccc(-c2nsc3c(N4CCCC(C)C4)ncnc23)cc1 (stereo unspecified) | 86* | 1 | 0 | -5
COc1ccccc1C(=O)O/N=C(\N)c1cccc([N+](=O)[O-])c1 | -34 | -1 | 0 | 9
CCOC(=O)CSc1nc2sc(C(=O)NC3CCCCC3)c(C)c2c(=O)n1Cc1ccccc1 | 5 | 0 | 0 | 22
CCCNc1nc(Cl)nc2c1ncn2C(C)C | -17 | -1 | 0 | -3

Source: PubChem
